According to the supplement of paper PMC11732987, “Enantioselective OTUD7B fragment discovery through chemoproteomics screening and high-throughput optimisation” (Communications Chemistry, 2025):

Assays:
Assay in all cases: log2 ratio of Biotin-Ahx-Ub-VS probe labelling (fragment/DMSO); higher = less target engagement (more negative = stronger competition), active = hit call of the paper (q ≤ 0.05, log2 ratio ≤ -1)
Conditions in all cases: compound concentration: 200 uM; treatment time: 3 h
USP42 = molecular target: T1, USP42 (UniProt Q9H9J4)
T1 sequence (whole entry): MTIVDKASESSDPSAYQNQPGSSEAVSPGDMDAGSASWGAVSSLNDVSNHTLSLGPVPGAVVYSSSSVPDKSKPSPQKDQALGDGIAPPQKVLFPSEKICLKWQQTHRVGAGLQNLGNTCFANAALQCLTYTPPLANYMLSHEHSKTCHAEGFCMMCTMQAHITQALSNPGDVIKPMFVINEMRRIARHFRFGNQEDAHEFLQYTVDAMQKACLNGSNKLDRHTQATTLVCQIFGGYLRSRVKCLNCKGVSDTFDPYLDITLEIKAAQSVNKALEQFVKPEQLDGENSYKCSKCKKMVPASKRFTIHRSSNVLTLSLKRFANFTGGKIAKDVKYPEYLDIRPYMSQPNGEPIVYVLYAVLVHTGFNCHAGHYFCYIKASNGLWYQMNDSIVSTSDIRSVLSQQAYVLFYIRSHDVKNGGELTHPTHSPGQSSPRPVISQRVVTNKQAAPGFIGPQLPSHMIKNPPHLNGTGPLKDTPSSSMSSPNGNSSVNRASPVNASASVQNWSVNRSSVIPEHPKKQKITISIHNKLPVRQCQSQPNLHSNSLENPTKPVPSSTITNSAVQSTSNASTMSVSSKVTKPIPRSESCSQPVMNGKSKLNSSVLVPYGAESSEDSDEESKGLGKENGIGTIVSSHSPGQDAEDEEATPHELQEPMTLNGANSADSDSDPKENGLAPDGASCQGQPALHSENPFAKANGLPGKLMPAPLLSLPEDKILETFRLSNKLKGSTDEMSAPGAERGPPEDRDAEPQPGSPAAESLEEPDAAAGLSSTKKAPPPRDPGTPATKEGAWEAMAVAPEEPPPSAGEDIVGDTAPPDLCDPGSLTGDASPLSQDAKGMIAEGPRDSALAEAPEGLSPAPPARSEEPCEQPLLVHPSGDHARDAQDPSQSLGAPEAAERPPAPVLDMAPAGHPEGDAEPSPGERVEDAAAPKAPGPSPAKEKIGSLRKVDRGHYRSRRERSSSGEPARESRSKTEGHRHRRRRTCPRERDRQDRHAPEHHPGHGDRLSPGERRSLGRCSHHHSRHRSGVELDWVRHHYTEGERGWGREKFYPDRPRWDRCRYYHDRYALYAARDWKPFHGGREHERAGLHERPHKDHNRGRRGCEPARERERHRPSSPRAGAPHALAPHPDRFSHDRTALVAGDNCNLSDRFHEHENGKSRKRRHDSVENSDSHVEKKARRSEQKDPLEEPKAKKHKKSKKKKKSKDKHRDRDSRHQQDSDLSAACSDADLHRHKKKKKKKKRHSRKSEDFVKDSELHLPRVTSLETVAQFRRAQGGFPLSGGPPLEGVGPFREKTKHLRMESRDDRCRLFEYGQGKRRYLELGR
Summary of the method: (§1)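 Using Biotin-Ahx-Ub-VS at 0.5 µM final for 1 h, DUBs were labelled in HEK293T lysate (495 µg per sample) that had first been treated in triplicate with fragment at 200 µM or vehicle for 3 h. NeutrAvidin enrichment, LysC and trypsin digestion and diaPASEF LC-MS/MS followed. Spectronaut label-free quantities were global-median-normalised. Values are average log2 fragment/vehicle ratios by unpaired t-test, using proteins with ≥2 unique peptides.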

USP46 = USP46 (UniProt P62068)
Summary of the method: as §1

USP47 = molecular target: T2, USP47 (UniProt Q96K76)
T2 sequence (whole entry): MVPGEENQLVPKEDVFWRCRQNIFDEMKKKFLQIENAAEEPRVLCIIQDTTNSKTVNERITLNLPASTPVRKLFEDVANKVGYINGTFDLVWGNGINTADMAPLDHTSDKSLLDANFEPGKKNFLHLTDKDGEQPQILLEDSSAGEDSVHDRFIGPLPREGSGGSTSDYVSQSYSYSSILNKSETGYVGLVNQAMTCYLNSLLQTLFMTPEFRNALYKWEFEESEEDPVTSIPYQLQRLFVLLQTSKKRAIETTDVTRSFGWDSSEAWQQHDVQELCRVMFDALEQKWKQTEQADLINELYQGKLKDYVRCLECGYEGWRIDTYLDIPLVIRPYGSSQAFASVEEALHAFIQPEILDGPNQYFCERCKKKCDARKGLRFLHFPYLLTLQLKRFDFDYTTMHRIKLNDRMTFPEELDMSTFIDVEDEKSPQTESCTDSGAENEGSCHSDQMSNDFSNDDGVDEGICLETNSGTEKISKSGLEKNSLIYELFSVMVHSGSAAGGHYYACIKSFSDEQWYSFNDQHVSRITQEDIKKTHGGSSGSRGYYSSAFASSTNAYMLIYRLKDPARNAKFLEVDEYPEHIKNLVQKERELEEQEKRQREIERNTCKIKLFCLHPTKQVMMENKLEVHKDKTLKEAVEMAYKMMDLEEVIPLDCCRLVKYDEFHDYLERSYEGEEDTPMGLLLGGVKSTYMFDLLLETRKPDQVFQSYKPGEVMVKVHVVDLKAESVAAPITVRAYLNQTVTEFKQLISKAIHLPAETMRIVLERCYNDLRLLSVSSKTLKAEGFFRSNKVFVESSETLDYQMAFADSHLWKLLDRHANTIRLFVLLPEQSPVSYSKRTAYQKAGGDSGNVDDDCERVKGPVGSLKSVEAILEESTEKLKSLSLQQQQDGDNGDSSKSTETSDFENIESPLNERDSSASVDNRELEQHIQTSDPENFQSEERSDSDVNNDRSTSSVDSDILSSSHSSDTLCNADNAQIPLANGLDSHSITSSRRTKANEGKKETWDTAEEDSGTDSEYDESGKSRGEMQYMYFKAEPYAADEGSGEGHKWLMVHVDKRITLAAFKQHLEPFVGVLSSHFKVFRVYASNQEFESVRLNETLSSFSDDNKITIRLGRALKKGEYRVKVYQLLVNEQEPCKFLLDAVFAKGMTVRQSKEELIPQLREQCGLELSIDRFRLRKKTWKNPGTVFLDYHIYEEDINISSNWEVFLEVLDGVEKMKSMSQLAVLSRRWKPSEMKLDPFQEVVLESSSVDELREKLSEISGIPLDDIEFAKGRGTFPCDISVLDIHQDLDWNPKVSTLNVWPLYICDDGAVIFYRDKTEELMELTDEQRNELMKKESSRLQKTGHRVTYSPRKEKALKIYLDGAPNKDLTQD
Summary of the method: as §1

USP48 = molecular target: T3, USP48 (UniProt Q86UV5)
T3 sequence (whole entry): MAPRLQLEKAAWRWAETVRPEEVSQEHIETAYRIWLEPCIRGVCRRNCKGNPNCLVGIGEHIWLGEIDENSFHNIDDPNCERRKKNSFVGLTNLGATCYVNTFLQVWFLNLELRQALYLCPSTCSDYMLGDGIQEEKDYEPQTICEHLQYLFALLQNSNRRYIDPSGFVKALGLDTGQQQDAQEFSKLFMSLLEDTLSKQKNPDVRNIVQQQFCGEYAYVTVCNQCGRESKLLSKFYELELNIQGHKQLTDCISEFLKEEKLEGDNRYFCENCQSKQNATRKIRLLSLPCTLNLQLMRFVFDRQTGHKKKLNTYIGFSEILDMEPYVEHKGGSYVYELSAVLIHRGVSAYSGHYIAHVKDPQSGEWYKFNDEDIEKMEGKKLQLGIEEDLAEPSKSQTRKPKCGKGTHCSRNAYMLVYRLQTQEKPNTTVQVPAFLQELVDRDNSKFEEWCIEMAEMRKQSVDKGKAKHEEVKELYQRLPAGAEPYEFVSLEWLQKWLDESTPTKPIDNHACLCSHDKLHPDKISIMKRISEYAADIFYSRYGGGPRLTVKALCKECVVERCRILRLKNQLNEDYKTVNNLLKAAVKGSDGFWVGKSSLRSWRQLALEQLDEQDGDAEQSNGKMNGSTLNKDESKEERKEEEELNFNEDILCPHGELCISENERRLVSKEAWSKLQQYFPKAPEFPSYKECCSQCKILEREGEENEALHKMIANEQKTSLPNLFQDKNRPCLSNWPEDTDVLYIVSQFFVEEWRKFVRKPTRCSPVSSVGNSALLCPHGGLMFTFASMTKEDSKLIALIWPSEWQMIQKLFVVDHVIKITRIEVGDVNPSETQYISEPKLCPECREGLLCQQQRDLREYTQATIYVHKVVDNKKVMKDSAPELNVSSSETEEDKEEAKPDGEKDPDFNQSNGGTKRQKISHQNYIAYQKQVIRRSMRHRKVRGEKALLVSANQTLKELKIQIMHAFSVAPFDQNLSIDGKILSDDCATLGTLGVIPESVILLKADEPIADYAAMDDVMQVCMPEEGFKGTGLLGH
Summary of the method: as §1

USP5 = molecular target: T4, USP5 (UniProt P45974)
T4 sequence (whole entry): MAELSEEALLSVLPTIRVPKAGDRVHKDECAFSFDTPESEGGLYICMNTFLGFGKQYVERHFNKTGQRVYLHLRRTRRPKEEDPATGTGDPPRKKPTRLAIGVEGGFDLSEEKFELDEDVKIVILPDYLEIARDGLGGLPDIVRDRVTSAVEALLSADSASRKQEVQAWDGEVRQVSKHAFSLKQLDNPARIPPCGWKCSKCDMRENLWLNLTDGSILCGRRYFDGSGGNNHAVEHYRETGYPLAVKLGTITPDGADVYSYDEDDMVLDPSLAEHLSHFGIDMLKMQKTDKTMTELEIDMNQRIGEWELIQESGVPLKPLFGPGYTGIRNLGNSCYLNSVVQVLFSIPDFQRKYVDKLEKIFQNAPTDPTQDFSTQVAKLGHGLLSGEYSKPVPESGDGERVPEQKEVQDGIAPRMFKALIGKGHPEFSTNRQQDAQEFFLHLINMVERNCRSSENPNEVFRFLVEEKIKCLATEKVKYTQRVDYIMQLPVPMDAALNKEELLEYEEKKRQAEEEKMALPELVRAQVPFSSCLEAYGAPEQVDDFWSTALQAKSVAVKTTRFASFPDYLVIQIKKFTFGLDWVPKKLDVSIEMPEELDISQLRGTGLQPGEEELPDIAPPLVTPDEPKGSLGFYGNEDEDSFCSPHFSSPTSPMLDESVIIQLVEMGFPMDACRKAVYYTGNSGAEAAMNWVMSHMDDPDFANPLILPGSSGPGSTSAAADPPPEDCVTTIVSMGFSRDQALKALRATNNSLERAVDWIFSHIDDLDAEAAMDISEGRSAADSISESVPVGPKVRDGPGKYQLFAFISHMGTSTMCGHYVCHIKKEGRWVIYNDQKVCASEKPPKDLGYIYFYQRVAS
Summary of the method: as §1

USP54 = USP54 (UniProt Q70EL1)
Summary of the method: as §1

USP7 = USP7 (UniProt Q93009)
Summary of the method: as §1

USP8 = molecular target: T5, USP8 (UniProt P40818)
T5 sequence (whole entry): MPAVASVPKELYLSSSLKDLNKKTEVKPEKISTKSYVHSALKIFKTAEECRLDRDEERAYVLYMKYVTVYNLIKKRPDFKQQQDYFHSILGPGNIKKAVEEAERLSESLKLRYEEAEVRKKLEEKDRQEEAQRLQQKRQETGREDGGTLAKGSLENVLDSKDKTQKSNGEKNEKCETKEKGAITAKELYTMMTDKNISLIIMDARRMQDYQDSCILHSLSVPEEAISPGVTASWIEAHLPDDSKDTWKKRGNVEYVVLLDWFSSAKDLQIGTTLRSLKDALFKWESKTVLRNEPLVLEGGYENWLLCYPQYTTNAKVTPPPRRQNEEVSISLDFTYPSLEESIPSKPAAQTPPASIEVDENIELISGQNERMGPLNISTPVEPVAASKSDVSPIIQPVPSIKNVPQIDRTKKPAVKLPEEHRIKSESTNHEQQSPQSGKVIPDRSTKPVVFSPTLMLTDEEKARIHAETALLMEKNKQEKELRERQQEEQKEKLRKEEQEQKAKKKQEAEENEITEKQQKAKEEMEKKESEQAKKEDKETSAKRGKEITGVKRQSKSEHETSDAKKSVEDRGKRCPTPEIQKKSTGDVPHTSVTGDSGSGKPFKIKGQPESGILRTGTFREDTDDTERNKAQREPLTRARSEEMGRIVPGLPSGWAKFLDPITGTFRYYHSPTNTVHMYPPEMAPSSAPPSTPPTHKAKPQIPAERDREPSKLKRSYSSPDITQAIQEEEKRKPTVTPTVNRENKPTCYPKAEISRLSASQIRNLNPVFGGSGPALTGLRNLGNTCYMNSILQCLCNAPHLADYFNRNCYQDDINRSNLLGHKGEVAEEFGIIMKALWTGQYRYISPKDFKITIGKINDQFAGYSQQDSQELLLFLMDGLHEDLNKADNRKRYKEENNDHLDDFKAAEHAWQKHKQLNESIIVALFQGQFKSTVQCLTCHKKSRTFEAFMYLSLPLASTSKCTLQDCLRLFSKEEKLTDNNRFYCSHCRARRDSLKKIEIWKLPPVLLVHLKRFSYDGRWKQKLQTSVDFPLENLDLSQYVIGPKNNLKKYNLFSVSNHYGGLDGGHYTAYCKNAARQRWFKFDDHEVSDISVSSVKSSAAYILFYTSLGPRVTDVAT
Summary of the method: as §1

USP9X = USP9X (UniProt Q93008)
Summary of the method: as §1

UniProt O00487 = molecular target: UniProt O00487
Summary of the method: as §1

Measured: log2 ratio of Biotin-Ahx-Ub-VS probe labelling

Chain of USP54 (Q70EL1 whole entry): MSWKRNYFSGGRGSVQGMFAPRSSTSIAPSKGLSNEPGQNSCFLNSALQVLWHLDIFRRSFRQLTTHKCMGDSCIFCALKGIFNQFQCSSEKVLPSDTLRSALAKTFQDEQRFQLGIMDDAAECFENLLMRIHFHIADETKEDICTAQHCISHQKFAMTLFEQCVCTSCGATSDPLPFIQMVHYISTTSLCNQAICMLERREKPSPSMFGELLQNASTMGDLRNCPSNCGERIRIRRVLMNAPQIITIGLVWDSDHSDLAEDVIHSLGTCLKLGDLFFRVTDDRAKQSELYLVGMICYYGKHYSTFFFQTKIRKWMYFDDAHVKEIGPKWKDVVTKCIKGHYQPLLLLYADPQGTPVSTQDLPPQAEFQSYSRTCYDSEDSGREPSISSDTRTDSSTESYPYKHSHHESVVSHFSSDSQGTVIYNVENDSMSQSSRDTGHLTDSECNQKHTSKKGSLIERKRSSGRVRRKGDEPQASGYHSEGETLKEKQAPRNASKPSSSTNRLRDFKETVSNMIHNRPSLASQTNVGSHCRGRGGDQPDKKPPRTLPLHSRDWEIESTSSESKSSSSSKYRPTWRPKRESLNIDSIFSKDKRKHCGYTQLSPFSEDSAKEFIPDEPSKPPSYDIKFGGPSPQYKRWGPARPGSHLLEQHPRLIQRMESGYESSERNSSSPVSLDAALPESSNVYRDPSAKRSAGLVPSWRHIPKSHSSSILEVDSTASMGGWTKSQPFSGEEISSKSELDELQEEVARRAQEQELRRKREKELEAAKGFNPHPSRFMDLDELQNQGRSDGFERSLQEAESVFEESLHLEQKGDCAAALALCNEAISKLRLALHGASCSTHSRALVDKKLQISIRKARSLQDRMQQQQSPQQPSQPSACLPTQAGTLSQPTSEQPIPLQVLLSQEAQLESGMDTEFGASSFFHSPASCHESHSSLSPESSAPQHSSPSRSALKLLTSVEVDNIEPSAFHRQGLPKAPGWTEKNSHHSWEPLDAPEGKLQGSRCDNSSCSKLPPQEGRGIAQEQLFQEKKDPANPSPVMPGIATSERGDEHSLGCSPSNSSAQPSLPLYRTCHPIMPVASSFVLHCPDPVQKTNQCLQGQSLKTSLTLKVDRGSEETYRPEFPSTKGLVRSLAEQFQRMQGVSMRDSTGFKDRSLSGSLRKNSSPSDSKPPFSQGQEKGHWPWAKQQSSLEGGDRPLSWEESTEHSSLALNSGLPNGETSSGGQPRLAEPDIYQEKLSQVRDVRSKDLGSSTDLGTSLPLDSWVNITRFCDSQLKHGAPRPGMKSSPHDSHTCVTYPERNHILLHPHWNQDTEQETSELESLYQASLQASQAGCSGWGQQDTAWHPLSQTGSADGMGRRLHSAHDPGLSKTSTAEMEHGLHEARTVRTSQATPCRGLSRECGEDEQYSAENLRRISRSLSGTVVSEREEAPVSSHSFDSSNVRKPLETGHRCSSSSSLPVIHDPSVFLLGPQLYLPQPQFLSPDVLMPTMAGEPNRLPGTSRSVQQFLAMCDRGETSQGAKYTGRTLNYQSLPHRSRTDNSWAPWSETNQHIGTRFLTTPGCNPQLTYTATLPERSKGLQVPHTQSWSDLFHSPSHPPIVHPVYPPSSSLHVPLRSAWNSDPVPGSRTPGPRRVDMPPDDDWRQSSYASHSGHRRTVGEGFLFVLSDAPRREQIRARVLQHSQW
Chain of USP7 (Q93009 whole entry, looked up): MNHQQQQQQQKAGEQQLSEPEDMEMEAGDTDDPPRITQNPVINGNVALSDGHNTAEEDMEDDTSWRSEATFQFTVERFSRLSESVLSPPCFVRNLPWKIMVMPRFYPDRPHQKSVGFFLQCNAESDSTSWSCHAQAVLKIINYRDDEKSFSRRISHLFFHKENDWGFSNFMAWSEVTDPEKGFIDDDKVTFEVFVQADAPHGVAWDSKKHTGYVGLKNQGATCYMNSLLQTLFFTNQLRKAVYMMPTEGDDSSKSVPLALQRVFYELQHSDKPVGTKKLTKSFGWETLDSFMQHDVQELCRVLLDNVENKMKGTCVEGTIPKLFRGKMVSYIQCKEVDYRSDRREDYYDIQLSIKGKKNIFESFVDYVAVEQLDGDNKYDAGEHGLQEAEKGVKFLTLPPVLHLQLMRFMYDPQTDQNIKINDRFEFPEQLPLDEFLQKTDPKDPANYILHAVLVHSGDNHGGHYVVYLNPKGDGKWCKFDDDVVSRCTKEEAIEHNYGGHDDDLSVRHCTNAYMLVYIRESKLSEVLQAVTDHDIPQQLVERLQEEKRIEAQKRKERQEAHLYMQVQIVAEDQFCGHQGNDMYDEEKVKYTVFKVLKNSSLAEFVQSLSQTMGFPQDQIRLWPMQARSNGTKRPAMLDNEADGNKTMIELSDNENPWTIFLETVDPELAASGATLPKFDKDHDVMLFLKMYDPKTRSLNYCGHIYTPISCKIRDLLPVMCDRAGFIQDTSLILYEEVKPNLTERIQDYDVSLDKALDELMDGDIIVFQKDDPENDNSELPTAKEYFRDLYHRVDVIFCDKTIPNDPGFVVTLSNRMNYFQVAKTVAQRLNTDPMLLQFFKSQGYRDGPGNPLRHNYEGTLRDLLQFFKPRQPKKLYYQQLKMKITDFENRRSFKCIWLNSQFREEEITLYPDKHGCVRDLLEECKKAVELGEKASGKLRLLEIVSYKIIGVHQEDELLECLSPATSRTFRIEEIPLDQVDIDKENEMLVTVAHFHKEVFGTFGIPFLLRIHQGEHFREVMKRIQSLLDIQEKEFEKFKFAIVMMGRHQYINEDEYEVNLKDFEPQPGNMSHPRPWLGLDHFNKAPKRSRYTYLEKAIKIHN
Chain of UniProt O00487 (O00487 whole entry): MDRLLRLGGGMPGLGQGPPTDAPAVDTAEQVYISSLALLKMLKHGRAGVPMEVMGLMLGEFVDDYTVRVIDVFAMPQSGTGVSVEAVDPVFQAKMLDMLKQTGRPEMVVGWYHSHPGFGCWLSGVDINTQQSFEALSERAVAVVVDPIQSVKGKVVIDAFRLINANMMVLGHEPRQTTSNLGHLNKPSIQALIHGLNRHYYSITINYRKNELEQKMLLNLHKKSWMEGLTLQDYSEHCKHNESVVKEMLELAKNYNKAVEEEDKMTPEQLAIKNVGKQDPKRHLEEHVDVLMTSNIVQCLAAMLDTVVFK
Chain of USP46 (P62068 whole entry): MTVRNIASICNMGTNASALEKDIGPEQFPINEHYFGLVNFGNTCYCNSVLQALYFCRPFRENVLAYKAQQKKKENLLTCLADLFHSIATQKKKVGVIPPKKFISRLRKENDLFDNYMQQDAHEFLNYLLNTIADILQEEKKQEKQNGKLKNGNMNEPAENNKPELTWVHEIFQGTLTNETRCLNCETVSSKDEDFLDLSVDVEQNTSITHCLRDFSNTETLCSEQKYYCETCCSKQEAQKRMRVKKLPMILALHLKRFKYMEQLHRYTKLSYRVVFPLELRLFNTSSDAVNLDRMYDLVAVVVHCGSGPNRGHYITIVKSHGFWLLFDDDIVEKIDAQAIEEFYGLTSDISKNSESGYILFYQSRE

COc1ccc(C2CCCN2C(=O)CCl)c(OC)c1 (stereo not given)
inactive: USP42 0.426 | USP46 -0.295 | USP47 -0.378 | USP48 -0.744 | USP5 0.0602 | USP54 0.223 | USP8 -0.00675 | USP9X -0.271 | UniProt O00487 -0.0639
active: USP7 -1.23

O=C(CCl)NCC(=O)N1CCCC1
inactive: USP42 0.103 | USP46 0.0751 | USP47 0.107 | USP48 -0.00296 | USP5 0.205 | USP54 0.812 | USP7 -0.0345 | USP8 -0.434 | USP9X -0.168 | UniProt O00487 -0.0526

CN(C)C(=O)c1ccc(NC(=O)CCl)cc1
inactive: USP42 -0.0444 | USP46 -0.0105 | USP47 -0.38 | USP48 -0.84 | USP5 0.14 | USP54 -0.408 | USP7 -0.0714 | USP8 -0.446 | USP9X -0.0881 | UniProt O00487 -0.0189
